# From PubChem
# In the library only some 21% were active in any assay of this set; here they are far more common.
# Pf growth 96h: Primary qHTS for delayed death inhibitors of the malarial parasite plastid, 96 hour incubation; P. falciparum luciferase reporter growth, 96 h; Potency, µM (doses to about 28.7 µM), inactives show top-dose activity change, negative = inhibition, usual class: inhibitors; 320,000 compounds, 6.9% hits; AID 504834, 2011; also: potency is read from the fitted curve at half-maximal effect; % is scaled to controls: 0 for no effect and ±100 for the full control effect
#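 Delayed-death screen, second-generation endpoint: infected erythrocytes, 2% hematocrit, 0.05% parasitemia final; 96 hours at 37 C, 5% CO2; luciferase detection reagent; luminescence decrease equals reduced growth.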
# NS1 inh: qHTS Assay for Inhibitors of Influenza NS1 Protein Function; Potency, µM (highest dose often 46.1 µM), for the others: top-dose activity, positive = more growth; 270,000 compounds, 0.4% hits; calls by dose curve; also: potency is read from the fitted curve at half-maximal effect; actives are rising curves; nearly all actives have a fitted effect of over 50% in size
#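 In this qHTS, NS1 from influenza A is expressed in budding yeast, where it slows growth. Cells are switched from glucose to 2% galactose medium (pH 6.0, -URA), treated with compound, and growth recovery is read at OD600.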
# Shiga inhibitor: A qHTS for Small Molecule Inhibitors of Shiga Toxin | inhibition, % at 38.7 µM | Vero cells, Shiga toxin protein synthesis inhibition reporter | AID 2315, 2010 | 290,000 compounds, 9.2% hits; in the data active = inhibition mostly above about 28%, no sharp cut-off; inactive = mostly below about 43%; also: 0% is about no effect
# Cycloheximide cs: Cycloheximide Counterscreen for Small Molecule Inhibitors of Shiga Toxin; cell reporter, cycloheximide protein synthesis inhibition counterscreen; max response, %; 300,000 compounds, 12% hits; in the data active = max response mostly above about 13%, no sharp cut-off; inactive = mostly below about 14%; also: read at 38.3 µM for the half of the compounds with a filed dose; 0% is about no effect
# Pf growth 48h: Primary qHTS for delayed death inhibitors of the malarial parasite plastid, 48 hour incubation | 310,000 compounds, 5.9% hits | P. falciparum luciferase growth in erythrocytes, 48 h | Potency, µM (doses to about 28.7 µM), without a hit: at the top dose activity change, negative = inhibition, hits mostly inhibitors | AID 504832, 2011; also: potency is read from the fitted curve at half-maximal effect; % is scaled to controls: 0 for no effect and ±100 for the full control effect
#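 A one-generation exposure of luciferase-tagged malaria parasites in RPMI 1640/Albumax erythrocyte culture, 37 C and 5% CO2. Inhibition is inferred from decreased luminescence after adding detection reagent.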
# * marks the source's active call; other numbers are inactive results; ? = inconclusive; / = no result shown; [ ] = another dose, or the depositor's remark. Unless noted, calls follow the shape of the dose curve; as a rule, active = well fitted inhibition curve with a large enough effect; inconclusive = small, poorly fitted or top-dose-only effect, or another doubt; inactive = no such curve, though single readings can be large or run the other way.
SMILES,Pf growth 96h,NS1 inh,Shiga inhibitor,Cycloheximide cs,Pf growth 48h
Cc1ccccc1OCCC(=O)OCC(=O)NC1CC1,-5.5%,/,/,/,-4.3%
CC1CCN(C2=NC(=O)/C(=C/c3cn(-c4ccccc4)nc3-c3cccc(S(=O)(=O)N(C)C)c3)S2)CC1,?,11.4%,15.4,-7.4,7.38µM*
COc1cccc(C2CNC3(CCCC(C)C3)c3[nH]c4ccccc4c32)c1OC (stereo unspecified),9.28µM*,2.5%,-2.6,-0.9,/
O=C(NC(=S)N1CCN(c2ccccc2)CC1)c1c(F)cccc1F,-19.4%,1.2%,-10.7,0.5,?
COC(=O)c1ccc(NC(=O)c2ccccc2CC[N+](=O)[O-])cc1,22.0%,/,60.7,12.2,5.8%
CCN(C(=O)Cc1c(C(=O)O)n(C)c2ccccc12)c1ccc(F)cc1,?,/,5.6,1.8,1.4%
CC(C)OC(=O)CC1C(=O)NCCN1C(=S)NC(=O)c1ccc(F)cc1 (stereo unspecified),2.8%,0.6%,-5.3,-1.4,1.0%
CCN1C(=O)c2cccc3c(S(=O)(=O)N4CCCC4C(=O)O)ccc1c23 (stereo unspecified),15.5%,4.0%,-8.7,-6.0,25.9%
CCN(CC)CCNC(=O)c1cc2c(-c3cccc(OC)c3)nn(C)c2s1,?,2.8%,2.8,-1.1,1.47µM*
CC1(C)CCC(NC(=O)[C@@H](N)CCC(=O)O)CC1,2.8%,0.0%,/,/,3.2%
O=C(CNc1ccccc1F)Nc1cccc2ccccc12,4.1%,3.8%,27.3,-2.3,4.4%
Cc1ccccc1C(=O)Nc1cccc(-c2cn3ccccc3n2)c1,-57.6%[1.15 µM],-42.3%,41.5,20.8*,-1.9%
Cc1cc(N)n2ncc(-c3ccc(F)cc3)c2n1,136.9%,1.5%,67.6*,50.4*,/
Cn1cccc1-c1cc(C(=O)N/N=C/c2cccc(O)c2)[nH]n1,?,/,55.9*,29.7*,22.4%
CC(C)c1ccc(NC(=O)CSc2ncccc2C(=O)Oc2cccc([N+](=O)[O-])c2)cc1,?,?,35.8*,45.7*,74.7%
CC(=O)/C(N=Nc1ccc(SC(F)F)cc1)=C(\C)O,99.4%,/,59.3*,44.3*,10.6%
CCn1cc(C(=O)OCC(=O)Nc2ccc(S(=O)(=O)N3CCCC3)cc2)c(=O)c2ccc(C)nc21,?,-3.5%,-5.0,-0.5,1.8%
CCCCNC(=O)N(O)C1N(/N=C/c2ccccc2OC)C(=S)SC1(C)C (stereo unspecified),-23.2%,2.3%,-0.5,-3.8,0.3%[0.00184 µM]
O=C(Cc1ccccc1Cl)Nc1cc(S(=O)(=O)N2CCOCC2)ccc1N1CCOCC1,10µM*,/,/,/,?
COc1ccc(C(=O)C2CCCN(C3Cc4ccccc4C3)C2)c(OC)c1 (stereo unspecified),-12.3%,-0.3%,73.7*,24.1*,22.6%
Clc1ccc(-c2nn3c(C4COc5ccccc5O4)nnc3s2)cc1 (stereo unspecified),?,-86.6%,-3.5,20.0*,-5.3%
CC(C)Nc1nc(-c2ccccn2)nc(-c2ccccc2)c1C#N,?,/,1.0,-0.5,-0.7%
CSc1nnc(C)c(=O)n1COC(=O)c1cc(Cl)ccc1[N+](=O)[O-],0.0%,/,-2.0,2.6,5.5%
S=C(c1ccc(-c2ccc(Cl)cc2Cl)o1)N1CCCCC1,198.9%,-10.0%,77.7*,41.9*,109.9%
CCOC(=O)CNC(=O)C1c2ccccc2Oc2ccccc21,?,8.4%,0.7,-3.7,37.5%
SMILES,Pf growth 96h,NS1 inh,Shiga inhibitor,Cycloheximide cs,Pf growth 48h
COc1ccccc1N1N=C(c2ccc([N+](=O)[O-])cc2)CC1c1ccccc1 (stereo unspecified),-8.4%,21.2%,/,0.8,?
Cc1cccc(OCc2nc(C#N)c(NCCN(C)C)o2)c1,?,-5.7%,-1.8,5.2,1.8%
CSCCOC(=O)c1[nH]c2c(c1C)C(=O)CC(c1ccco1)C2 (stereo unspecified),3.7µM*,-0.2%,-5.0,-3.3,?
O=C(Nc1c(F)cc(F)cc1Br)c1cc(-c2ccccc2)on1,0.8%,8.7%,/,15.9*,50.6%
NNC(=O)c1sc2cc(C(F)(F)F)cnc2c1-c1ccccn1,-9.1%,11.8%,-10.6,1.8,-3.1%
CCOc1cccc(OCCOCCN2CCCC2)c1,0.6%,-5.2%,-0.9,-3.0,2.8%
Cc1cc(Cl)ccc1NC(=O)COC(=O)CCNS(=O)(=O)c1ccccc1,-15.8%,/,/,/,-8.2%
COc1cc2c(cc1OC)[C@@]13CCN4C=C5CCO[C@H]6CC(=O)N2[C@@H]1C6[C@H]5C[C@H]43 (stereo partly specified),/,-2.6%,/,/,/
O=C(Nc1c(F)cc(F)cc1Br)c1cc(-c2ccc(O)cc2)on1,-24.7%,-255.7%,22.9,30.7*,/
Oc1cc(O)c2c(c1)O[C@@H](c1ccc(O)c(O)c1)[C@H](O[C@@]1(c3cc(O)c(O)c(O)c3)Oc3cc(O)cc(O)c3[C@H](O)[C@@H]1O)C2,/,5.0%,/,/,/
O=C1Nc2cc(Cl)c(Cl)cc2N(O)N1c1ccccc1,18.2%,17.8%,20.0,30.2*,/
CCCN(CCC)CCCNC(=O)c1cc2c(-c3ccc(OC)c(OC)c3)nn(C)c2s1,0.5%,1.3%,2.3,0.9,2.08µM*
CCN(CC)C(=O)c1c(Cl)nc(C)c([N+](=O)[O-])c1C,?,4.1%,-13.5,-3.7,-1.3%
CCN(CC(=O)NC(C)C)Cc1nc2c(Br)cc(Br)cc2c(=O)[nH]1,-0.4%,-1.2%,-1.7,12.1,3.8%
COc1ccccc1-c1cc(C(=O)N2CCOCC2)no1,?,-2.8%,89.5*,29.3*,97.3%
Cc1cccc(NC(=O)C2CCN(S(=O)(=O)c3ccc4c(c3)NC(=O)CO4)CC2)c1,-10.1%,6.3%,14.1,2.9,?
Nc1ncnc2c1nc(Sc1ccc(Cl)cc1)n2[C@H]1O[C@@H]2COP(=O)(O)O[C@H]2[C@@H]1O,/,0.4%,/,/,/
CCN1CCN(CC(=O)Nc2ccc3c(c2)OCCO3)C(=O)C1=O,-6.3%,?,7.0,-2.8,/
COc1ccccc1N(Cc1ccccc1)S(=O)(=O)c1cccc(C(=O)O)c1,-21.4%,?,2.3,-2.2,-2.8%
CC(=O)Nc1ccc(Nc2cc(C)c3ccccc3n2)cc1,?,-12.7%,61.0,-3.4,-8.2%
CC(C)n1c(C(O)c2ccc3c(c2)OCO3)nc2ccccc21 (stereo unspecified),-10.1%,-11.8%,-29.4,-2.5,9.28µM*
